The entries come from a sample that favours hits as a whole.
Pf Dd2 growth: inhibitors of Plasmodium falciparum Dd2 growth; P. falciparum Dd2 growth, SYBR Green, 72 h; Potency, µM (doses to about 28.9 µM), for inactives: at the top dose activity, negative = inhibition, usual class: inhibitors; AID 1347417; hit rate 4.3% among 120,000; active = well fitted inhibition curve with a large enough effect;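 note: plate controls were DMSO vehicle for no effect and reference drug for full effect; nearly all actives have a fitted effect of over 65% in size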
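Readout: SYBR Green fluorescence, 485 nm excitation, 535 nm emission, after ~16 h lysis at 37C. Before that, Dd2-infected red cells (2.5% hematocrit) grew 72 h with compound, 29 uM top final concentration.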
Active calls of the source: *; i = inactive; [ ] = another dose, or the depositor's remark. Potency is the fitted concentration of half-maximal effect.

SMILES | Pf Dd2 growth
CN1CCN(C(=O)[C@@H]2CCC[C@@H](NCc3cccc(Cl)c3)CN(C)C(=O)C2)CC1 | i
CCC(=O)N(CCC(c1ccccc1)c1ccc2c(c1)OCO2)Cc1ccc(OC(C)C)cc1 (stereo unspecified) | -28.7%
CCC(=O)Nc1cccc(C2OC(=O)N(Cc3ccc(C)cc3)C2C(=O)NCCOC)c1 (stereo unspecified) | i
CN1CCCCC(CC(=O)Nc2ccc(F)c(F)c2)C1=O (stereo unspecified) | 6.1%
CCN1C(=O)CN(C(=O)C2CCC2)CC12CCOCC2 | -11.7%
CCc1ccc(-c2cn3c(n2)sc2cc(C(=O)NCCC4=CCCCC4)ccc23)cc1 | i
COCc1ccc2c(c1)c(OC(C)(C)C(=O)NCCCn1ccnc1)nn2Cc1ccccc1 | -13.0%
COc1ccc(-c2ccc3c(c2)C(=O)N2CC[C@H](NC(=O)c4cccs4)[C@H]2C(=O)N3)cc1 | -1.1%
COc1ccc(-c2nnc3ccc(N4CCN(c5ccccn5)CC4)nn23)nc1 | 12.6µM*
Cc1cc2nc3n(c(=O)c2n1CC(=O)Nc1ccccc1)CCCCC3 | i
O=C(N[C@H]1CCCNC1=O)C1=C[C@@H](NS(=O)(=O)c2cccs2)[C@@H](O)[C@H](O)C1 | -8.3%[44.1 µM]
Cc1cccc(NC(=O)N2[C@H]3CC[C@@H]2c2cncnc2C3)c1 | -3.5%
COC[C@@H]1CN(C(=O)c2cc(C3CC3)[nH]n2)C[C@H]1c1ccccn1 | -34.9%
CCOc1ccc(Nc2nc(C)c(NC(=O)c3cccc(OC)c3)c(Nc3ccc(OCC)cc3)n2)cc1 | -10.6%
CCc1ccc(NC(=O)CC2C(=O)N(c3ccc(C)cc3)C(=O)N2C2CCCC2)cc1 (stereo unspecified) | 11.2µM*
CCOC(=O)c1ccc(N2C(=O)c3[nH]nc(-c4ccccc4)c3C2c2ccc(CC)cc2)cc1 (stereo unspecified) | 10µM*
COc1ccc(C(=O)N2CCc3ccc(C(=O)NCc4ccccc4C)cc32)cc1 | i
CC(C)(C)OC(=O)N1CCC(c2c(C(=O)Nc3cccc(C(F)(F)F)c3)cnn2-c2ccc(F)cc2F)CC1 | 11.2µM*
Cn1ncc(N2CCCC(CC(=O)NCc3ccccc3F)C2)cc1=O (stereo unspecified) | 9.1%
COc1ccc(Cl)cc1-c1ccc2c(c1)C(=O)N1CC[C@H](NC(=O)c3cccs3)[C@H]1C(=O)N2 | 7.94µM*
Cn1ncc2c(C(=O)NCc3cccnc3)cc(-c3ccc(Cl)cc3Cl)nc21 | i
CN(Cc1ccccc1)C(=O)[C@@H]1CN(S(C)(=O)=O)C[C@H]1c1ccncc1 | -10.1%
COc1ccc(C(=O)NCCn2cc(SCc3cc(C)ccc3C)c3ccccc32)cc1 | -17.8%
CCOC(=O)c1ccc(NC(=O)Nc2cc3c(cc2N2CCCC2)n(C)c(=O)n3C)cc1 | i
COc1cccc(NC(=O)[C@@H]2C[C@H](c3ccc(F)cc3)N([S+](C)(=O)[O-])C2)c1 | 6.31µM*
SMILES | Pf Dd2 growth
CN(CCC1CCOCC1)Cc1ccccc1OCC(O)CN1CCSCC1 (stereo unspecified) | -12.0%
CC(C)N1C(=O)CO[C@H]2CCN(Cc3ccccc3)CC[C@@H]21 | -24.5%[44.1 µM]
CN1C(=O)CO[C@H]2CN(Cc3ncc[nH]3)C[C@H]21 | 5.2%[44.1 µM]
Cc1ccc(S(=O)(=O)N(CC(=O)NCCSc2ccc(Cl)cc2)c2cccc(Cl)c2)cc1 | i
Cc1c(Cl)cccc1NC(=O)Cn1ccn2nc3c(c2c1=O)CCCC3 | -9.5%
CCN(CC)CCSc1nnc2c3cc(F)ccc3n(CC)c2n1 | -15.3%
O=C(NC[C@H]1O[C@@H]2C[C@@H](CC(=O)N3CCC(F)(F)C3)O[C@@H]2[C@@H]1O)Nc1cccc(Cl)c1 | i
C[C@@H]1CN(C(=O)Cc2cc(F)cc(Cl)c2)CC[C@]1(C)O | -0.5%
CCOc1ccc(CC(=O)N2C[C@@H](CO)[C@H](c3nc(C)no3)C2)cc1 | -8.1%
CN1C(=O)CC(C(=O)O)C12CCN(Cc1nc3ccsc3c(=O)[nH]1)CC2 (stereo unspecified) | -1.9%
CCCCN(Cc1ccsc1)C(=O)c1cnc(Nc2ccccc2)nc1 | -15.2%
CO[C@H]1[C@H](NC(=O)Cc2ccc(C)cc2)c2ccccc2C12CCNCC2 | -11.8%
O=C(c1cnccn1)N1CCC(Oc2ccccc2-c2nc(-c3ccccc3)no2)C1 (stereo unspecified) | -16.2%
Clc1ccccc1C1(c2ccnc(NC3CCC3)n2)CCNCC1 | 7.08µM*
COCC(=O)N1CCC2(CC1)OC(=O)N(Cc1cccnc1)C2(C)c1ccccc1 (stereo unspecified) | -1.8%[44.1 µM]
O=C(NCC(F)(F)F)c1cc(C2CC2)nc2c1c(C1CCCN1)nn2-c1ccccc1 (stereo unspecified) | 8.91µM*
O=C1CCC2(CNC(=O)c3cnccn3)CCCC=C2N1 (stereo unspecified) | 1.4%
CNC(=O)c1noc(CN2CCCC(CCc3c(F)cccc3F)C2)n1 (stereo unspecified) | -21.2%

High-throughput results from PubChem BioAssay.
